# Experimental data published in PubChem BioAssay (NCI).
# About 83,000 compounds went through this panel and 20% of them were active in at least one assay; those are over-represented in the sample as a whole.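 Method: cells in 96-well plates; compound added at one concentration; 48 h incubation; percent growth measured; values under 10 scored active.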 A number with no mark means an inactive call. Calls of active or inactive are those of the source.
# Test system: COLO 205 colon
# Assay: NCI-60 one-dose screen, 48 h (100 = growth as untreated, 0 = no growth, -100 = all killed)
# Details: 10 µM unless noted
# Procedure: Cells are grown in 96 well plates and exposed to the test compound for 48 hours. Compounds are tested at a single concentration, which is 10^-5 M for most compounds. The reported endpoint is percent growth (GI% or GIPRCNT), where numbers from 0 - 100% represent growth inhibition, and numbers from -100% - 0 represent cell death. For example, a value of 40 represents 60% growth inhibition. A value of 0 means no net growth occurred over the course of the experiment. A value of -40 indicates 40% of cells at the beginning of the experiment died by the end of the experiment. A value of -100 means all cells are dead at the end of the experiment.
# NCI-60 Human Tumor Cell Lines Screen was performed using the standard one-dose NCI protocol, which is described in more detail at https://dtp.cancer.gov/discovery_development/nci-60/default.htm.
# Compounds with GIPRCNT values below 10 were considered active. Activity score was based on GIPRCNT using the following formula: […]
# Score is 0 for GIPRCNT values of 100 or above, 50 for GIPRCNT values of 0, and 100 for GIPRCNT values of -100.
row,Compound,growth
1,CCSC(SCC)c1ccc(Cl)cc1,117%
2,CN1CCN(C(=O)c2ccc(NC(=O)c3cc4c(nn3)NCCN4Cc3cc(Cl)ccc3Cl)cc2)CC1,71.1%
3,NC(=O)c1c(NC(=O)c2ccc3ccccc3c2)sc2c1CCC(=O)C2,58.4%
4,COCCn1cc(-c2nc(-c3cc4cccnc4[nH]3)cs2)c2cc(OC)ccc21,49.4%
5,O=C(Nc1cccc(-c2ccc(Cl)c(C(F)(F)F)c2)c1)C1CCN(Cc2cccc3cccnc23)CC1,-72.2% (active)
6,C=C1CC[C@@H]2[C@](C)(COC(C)=O)[C@H](OC(C)=O)CC[C@@]2(C)[C@@H]1CC(Nc1ccc(S(=O)(=O)Nc2ncccn2)cc1)C1=CCOC1=O (stereo not given in full),-12.1% (active)
7,COC(=O)c1nc(-c2ccc(C)cc2)oc1S(=O)(=O)c1cccc(OC)c1,-8.96% (active)
8,O=C(c1ccccc1)c1ccc(C2CCCCC2)cc1,101%
9,COc1cc2oc(-c3cccc(NC(=O)c4ccccc4)c3)cc(=O)c2c(OC)c1OC,84.4%
10,COc1cccc(CNc2ccc3ncnc(Nc4ccc(F)c(Cl)c4)c3c2)c1,91.3%
11,Cn1ccnc1C(=O)/C=C/c1ccc(C(=O)Nc2ccccc2O)cc1,56.5%
12,CN(/C(N)=N/N=C/c1c2ccccc2cc2ccccc12)C1CCCCC1,-55.5% (active)
13,CCCCNC(=O)Oc1ccc(/C(=C(/C)Cc2ccc(OC)cc2)c2ccc(OCCN3CCCC3)cc2)cc1,-57.4% (active)
14,Nc1c(C(=O)Nc2ccncc2)sc2nc3c(cc12)C(O)CCC3 (stereo not given),113%
15,CCOC(=O)C(=O)C(C(=O)OCC)c1ccccc1 (stereo not given),118%
16,COc1ccc(-c2ccc(-c3ccc(C(=N)N)cc3)s2)cc1Cl,-36.1% (active)
17,CCOc1ccc(NC(=O)CSc2oc(-c3ccccc3)nc2S(=O)(=O)c2ccc(C)cc2)cc1,81.8%
18,O=C1c2c(c3c4ccccc4[nH]c3c3ccc4ccccc4c23)C(=O)N1CCN1CCNCC1,79.1%
19,O=C(/C=C(/C=C/c1ccc2[nH]ccc2c1)OB(F)F)/C=C/c1ccc2[nH]ccc2c1,-38.4% (active)
20,CN(C)c1ccc(-c2c(C#N)c(N)nn2C(=O)c2ccc(NC(=O)c3ccccn3)cc2)cc1,104%

row,Compound,growth
1,CCCC/C(CC)=N\NS(=O)(=O)c1ccc([N+](=O)[O-])cc1,105%
2,C=C1C(=O)O[C@H]2[C@H]1CC/C(COC(=O)/C=C\C(=O)NCc1ccc(Cn3c(=O)sn(CCI)c3=O)cc1)=C\CC[C@@]1(C)O[C@@H]21,-32.8% (active)
3,COC(=O)[C@@H](CCCCNC(=O)[C@]12CCC(C)(C)C[C@@H]1C1=CC[C@@H]3[C@@]4(C)C/C(=C/c5ccco5)C(=O)C(C)(C)[C@@H]4CC[C@@]3(C)[C@]1(C)CC2)NC(=O)[C@]12CCC(C)(C)C[C@@H]1C1=CC[C@@H]3[C@@]4(C)C/C(=C/c5ccco5)C(=O)C(C)(C)[C@@H]4CC[C@@]3(C)[C@]1(C)CC2,120%
4,NNc1nc(-c2cccnc2)nc2c1sc(=S)n2-c1ccccc1,98.4%
5,C=CCn1c(C)nc2ccc(Nc3nc(Nc4ccc5nc(C)n(CC=C)c5c4)c4ccccc4n3)cc21,-92.3% (active)
6,N#Cc1nc(-c2ccc(Cl)cc2)oc1S(=O)(=O)N1CCN(c2ccc(F)cc2)CC1,102%
7,CCOC(=O)NC(C)C,129%
8,CC(C)C1=NOC(=O)C1=Cc1cn(-c2ccccc2)nc1-c1ccc(F)cc1,94.4%
9,C/C(=N\O)c1ccc(Cl)cc1,108%
10,CC1CCN(S(=O)(=O)c2ccc(S(=O)(=O)N3CCCC(c4nc5c(nnn5Cc5cccc(Cl)c5)c(=O)[nH]4)C3)cc2)CC1 (stereo not given),91.3%
11,CC(=O)n1nc(C(=O)OC(C)(C)c2ccccc2)c2ccccc21,107%
12,COc1cc2c(cc1OCCCN1CCN(CCCOc3cc4c(cc3OC)C(=O)N3CC(F)(F)C[C@H]3C=N4)CC1)N=C[C@@H]1CC(F)(F)CN1C2=O,43.1%
13,COc1ccc(C(O)c2cc3c(N)c(C(=O)Nc4cccc(Br)c4)sc3nc2C)cc1 (stereo not given),-25% (active)
14,O=C1/C(=C/c2cn(-c3ccccc3)nc2-c2ccccc2)SC(=S)N1C1CCCCC1,117%
15,Ic1ccc(OCCCCn2ccnc2)cc1,29.3%
16,CCCCCN1C(=O)/C(=c2\sc3n(c2=O)C2C(NN=3)N(CC)C(=O)N2CC)c2ccccc21 (stereo not given),0.959% (active)
17,CCO/C=N/C1=C(C#N)C(c2ccc(Cl)cc2)c2sc3c(F)cccc3c2O1 (stereo not given),95.7%
18,Cc1nc2sc(C(=O)Nc3cccc4ccccc34)c(N)c2cc1C(O)c1ccccc1 (stereo not given),-58.2% (active)
19,Cc1ccccc1/C=C/C(=O)c1cccc(OCCCOc2cccc(C(=O)/C=C/c3ccccc3C)c2)c1,110% [3 µM]
20,CCN(CC)S(=O)(=O)c1ccc(S(=O)(=O)N2CCC[C@@H](C(=O)N3CCN(c4nc(C(C)C)no4)CC3)C2)cc1,102%
